Source: PubChem BioAssay (several laboratories)
3CLpro inhibitor: SARS-CoV 3CLpro protease inhibition | P0C6X7 | recombinant SARS-CoV 3CLpro, quenched FRET peptide cleavage | inhibition, % at 6 µM | 290,000 tested, 0.14% active | AID 1706; in the data active = inhibition above about 12%
PrPC TRFRET: cell surface PrPC inhibition, primary TR-FRET screen. P04156. TR-FRET read-out. inhibition, % at 13.8 µM. 370,000 tested, 0.43% active. AID 720596; in the data active = inhibition above about 24%
BJeLR viability: BJeLR cell viability loss; BJeLR (HRASV12) viability, CellTiter-Glo ATP luminescence, 48 h; inhibition, % (test concentration not listed); 300,000 tested, 0.17% active; in the data active = inhibition above about 50%; inconclusive = no clear call, values can overlap the other calls
PrP UTR inh: suppresses PrP 5' UTR mRNA reporter expression; inhibition, % (no concentration beside the values); 340,000 tested, 0.35% active; cell-based PrP 5' UTR mRNA reporter, plate reader; in the data active = inhibition above about 52%
PriA SSB inh: inhibitors of Klebsiella pneumoniae PriA binding to SSB C-terminal tail. AID 1272365. inhibition, % at 33 µM. AlphaScreen SSBct-PriA binding, biotinylated peptide. 430,000 tested, 0.6% active; in the data active = inhibition mostly above about 37%, no sharp cut-off; inactive = mostly below about 20%
PrP UTR cherry: prion 5' UTR mRNA inhibition, cherry-pick retest | shares compounds with PrP UTR inh | cell-based prion protein 5' UTR reporter, plate reader | inhibition, % at 2.5 µM | 1,100 tested, 48% active | AID 504592; in the data active = inhibition above about 54%; inconclusive = no clear call, values can overlap the other calls
Hits are given with their value; - = inactive; ? = inconclusive; . = no result given. This is a sample that favours compounds with a hit; in the whole collection about 1.2% have one here.

SMILES	3CLpro inhibitor	PrPC TRFRET	BJeLR viability	PrP UTR inh	PriA SSB inh	PrP UTR cherry
O=C(NCC1(c2cccs2)CCCC1)c1ccc(F)cc1Cl	.	.	.	.	-	.
COc1ccc(N2C(N)=NC(N)=NC2(C)C)cc1	-	-	-	-	-	.
Cc1ccccc1N1C(=O)CC2(CCCC2)CC1=O	-	-	-	81.7	-	-
COc1cccc(/C=N/Nc2ccc([N+](=O)[O-])cn2)c1O	-	-	-	58.1	.	-
COc1cccc(-c2ccc3ncnc(NCc4cc(C)cs4)c3c2)c1	.	-	.	61.3	-	-
Cc1nc2ccccn2c1C(=O)N1CCN(c2cc(C(F)(F)F)ncn2)CC1	.	.	.	.	-	.
CCCC[N+]1=C(C)C(C)(C)c2ccccc21	.	.	.	.	-	.
Cc1ccc(/C([O-])=C(/C(=S)NCc2ccc3c(c2)OCO3)[n+]2ccc(N(C)C)cc2)c(C)c1	-	-	-	66.5	.	-
N#CC1=C(N)NC(=S)C(C(N)=O)C1c1ccc([N+](=O)[O-])cc1 (stereo not given)	-	-	-	-	-	.
Cc1nn(-c2ccccc2)c(Cl)c1C(=O)NCCCCNC(=O)c1c(C)nn(-c2ccccc2)c1Cl	-	-	-	74.4	-	-
Cc1cc(NN)nc2ccccc12	.	.	.	.	-	.
O=C(CC1Oc2ccccc2NC1=O)NCCCN1CCN(C2CCCCC2)CC1 (stereo not given)	-	-	-	69.9	-	-
O=C(NN=Cc1cccnc1)c1cccc(S(=O)(=O)Nc2cccc(Cl)c2)c1	.	.	.	.	-	.
O=c1cc(-c2ccc(Cl)c(Cl)c2)[nH][nH]1	-	-	-	56.9	-	-
Cc1ccc2c(c1)sc(=NC(=O)c1cccs1)n2C	-	-	-	65.1	-	-
Cc1ccc(CNC(=O)CCCn2nc(-c3ccco3)ccc2=O)cc1	.	.	.	.	-	.
COc1ccc(CC(=O)OCC(=O)N2CCN(S(=O)(=O)c3ccc(C)cc3C)CC2)cc1	.	-	.	88.5	-	-
Cc1cc(Cl)ccc1OCCCC(=O)N/N=C/c1ccc(Br)cc1	.	.	.	.	-	.
Cc1cc(NC(=O)c2ccc([N+](=O)[O-])o2)n(-c2nc3c(c(=O)[nH]2)CCC3)n1	.	.	.	.	-	.
Cc1cc(C(=O)COC(=O)c2ccccc2Br)c(C)n1CC1CCCO1 (stereo not given)	-	-	-	77.4	-	70.9
C(CCc1ccccc1)=NNc1nc2ccccc2[nH]1	.	.	.	.	-	.
O=C(Nc1cccc(-c2ccc(N3CCOCC3)nn2)c1)c1ccco1	.	.	.	.	-	.
O=C(c1cc(=O)[nH]c(=O)[nH]1)N1CCN(c2ccc(-n3cncn3)nn2)CC1	.	.	.	.	-	.
O=C(O)c1cccc(COc2ccccc2Cl)c1	.	-	-	68.9	-	83.4
O=C(C[C@H](NCCN1CCOCC1)C(=O)O)Nc1ccc(Br)cc1	.	.	.	.	-	.
SMILES	3CLpro inhibitor	PrPC TRFRET	BJeLR viability	PrP UTR inh	PriA SSB inh	PrP UTR cherry
C[C@]12CC[C@H]3[C@@H](CCC4=CC(=O)CC[C@@]43C)[C@@H]1CC[C@@H]2C(=O)CO	-	-	-	76.1	-	-
CCc1cc2c(=O)c(-c3ccc4c(c3)OCCO4)coc2cc1OCC(=O)Nc1ccc(C)cc1	.	.	.	.	-	.
CCN1C(=O)[C@H]2[C@H]3CN=C(SCc4ccccc4)N3[C@@](Cc3ccccc3)(C(=O)OC)[C@H]2C1=O	.	-	.	-	-	.
C[C@](O)(CNC(=O)CSCc1ccccc1)C1CC1	.	.	.	.	-	.
CCCS(=O)(=O)N1CCN(c2cc(Oc3ccccc3)nc(C)n2)CC1	.	.	.	.	-	.
CC(C)(O)/C=C/C(=O)[C@](C)(O)C1[C@H](O)C[C@@]2(C)C3CC=C4C(C[C@H](O)[C@@H](O)C4(C)C)[C@]3(C)C(=O)C[C@]12C (stereo not given in full)	.	.	.	64.6	.	74.9
CN(C)S(=O)(=O)N1CCC(S(=O)(=O)C(C)(C)C)C1 (stereo not given)	.	.	.	.	-	.
Cc1ccccc1N1C(=O)CC(=O)NC1=O	-	-	-	-	-	.
O=C(/C=C\c1ccccc1)N1CCCC(c2nnc(-c3ccc4c(c3)OCO4)o2)C1 (stereo not given)	.	.	.	.	-	.
COc1ccc(NC(=O)CC(NCCOCCO)C(=O)O)c(OC)c1 (stereo not given)	.	.	.	.	-	.
COc1ccc(C2CCCN2CCNC(=O)C(C)Oc2ccccc2)cc1 (stereo not given)	.	.	.	.	-	.
COCCn1c(C)cc(C(=O)COC(=O)c2cccnc2SC)c1C	.	-	.	-	-	.
Cc1ccsc1C(=O)OCC(=O)c1cc(C)n(C)c1C	.	-	.	59.2	-	63.2
N=C(N)SCP(=O)(c1ccccc1)c1ccccc1	-	-	-	63.6	-	-
CC(C)CS(=O)(=O)C1CN(S(=O)(=O)c2ccccc2C#N)C1	.	.	.	.	-	.
COc1ccc(SCCCC(=O)Nc2cccc(C)c2C)cc1	.	.	.	.	-	.
Cc1ccc(OCC(=O)NN=Cc2ccc([N+](=O)[O-])o2)cc1	.	.	.	.	-	.
COc1ccc2cc(C(=O)NCC3CCN(c4nccnc4C#N)CC3)[nH]c2c1	.	.	.	.	-	.
O=C(N/N=C/c1c[nH]c2ccccc12)c1[nH]c2ccc(Br)cc2c1-c1ccccc1	-	-	-	68.4	.	87.5
COc1ccc(N=CC2=C(O)c3ccccc3C2=O)c(OC)c1	-	-	-	69.0	-	64.2
Cc1cc(C(=O)COC(=O)c2cccnc2Cl)c(C)n1CC1CCCO1 (stereo not given)	-	-	-	58.7	-	-
Cc1cc(C(=O)COC(=O)C2=COCCO2)c(C)n1-c1ccccc1	.	-	.	81.6	-	85.6
O=[N+]([O-])c1cccc(C=NNc2ccc3ccccc3n2)c1O	.	-	.	55.9	-	-
COC(=O)c1nn(-c2ccccc2)c(Cl)c1C=NOCc1ccc(C)cc1	.	.	.	.	-	.
Cn1cccc1Cc1nnc(SCC(=O)Nc2ccc3c(c2)OCCO3)n1-c1cccc(C(F)(F)F)c1	.	.	.	.	-	.
SMILES	3CLpro inhibitor	PrPC TRFRET	BJeLR viability	PrP UTR inh	PriA SSB inh	PrP UTR cherry
COCCn1c(C)cc(C(=O)COC(=O)c2ccccc2Br)c1C	-	-	-	72.6	-	71.3
C=CCn1c(=C(C#N)C(=O)NCCN2CCOCC2)sc(=Cc2ccsc2)c1=O	.	.	.	.	-	.
Cc1cccc(CC(=O)NCC(c2ccc3c(c2)CCN3C)N2CCCC2)c1 (stereo not given)	.	.	.	.	-	.
Cc1ccc(OCC(=O)c2cc(C)n(-c3ccccc3)c2C)c([N+](=O)[O-])n1	-	-	-	59.7	-	57.6
O=C(Nc1cccc2ncccc12)c1cccnc1	-	-	-	73.5	-	-
COc1cc(NS(=O)(=O)c2cn(C)cn2)ccc1N1CCCC1=O	.	.	.	.	-	.
CCc1nnc(NC(=O)c2ccc(S(=O)(=O)N3CCCC(C)C3)cc2)o1 (stereo not given)	-	-	-	-	-	.
FC(F)(F)c1ccccc1-n1ccnc1	.	-	.	59.5	-	-
COc1cc(OC)cc(C(=O)N2CCN(Cc3ccccc3Br)CC2)c1	-	-	-	85.5	-	-
